PubChem BioAssay (NCI)
“And” between values parts separate entries of the source, which are not always exact repeats. Identical values can stand only once. Compounds without any hit were thinned out: in the full panel of roughly 83,000, 20% have a hit.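 Assay: single dose, 48 h. Readout: percent growth (0 = no net growth; negative = cell death). Active: <10.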 Values without a mark were called inactive. The source made the active and inactive calls.

Assays:
Assay in all cases: NCI-60 one-dose screen, 48 h (100 = growth as untreated, 0 = no growth, -100 = all killed)
Conditions in all cases: 10 µM unless noted
[1] = test system: NCI-H23 lung
[2] = test system: NCI-H226 lung
[3] = test system: NCI-H322M lung
[4] = test system: HOP-62 NSCLC
[5] = test system: NCI-H460 lung
[6] = test system: HOP-92 NSCLC
[7] = test system: NCI-H522 lung
[8] = test system: A549/ATCC NSCLC
[9] = test system: 786-0 renal
[10] = test system: COLO 205 colon
[11] = test system: DU-145 prostate
[12] = test system: K-562 leukemia
[13] = test system: MALME-3M melanoma
[14] = test system: MDA-MB-231 breast
[15] = test system: RXF 393 renal
[16] = test system: SF-268 CNS
[17] = test system: SF-295 CNS
[18] = test system: SF-539 CNS
[19] = test system: UACC-257 melanoma
[20] = test system: M14 melanoma

SMILES | growth [1] | growth [2] | growth [3] | growth [4] | growth [5] | growth [6] | growth [7] | growth [8] | growth [9] | growth [10] | growth [11] | growth [12] | growth [13] | growth [14] | growth [15] | growth [16] | growth [17] | growth [18] | growth [19] | growth [20]
C[C@H](NC(=O)c1ccc2c(-c3ccc(C(F)(F)F)cc3)cccc2c1)c1ccccn1 | 70.7% | 28.3% | 50.8% | 77.3% | 42.5% | 25.5% | 16.9% | 39.6% | 44.3% | 61.6% | 56.4% | 20.6% | 67% | 59.9% | 13% | 58.9% | 32.5% | 62.3% | 64.3% | 40.7%
Cc1ccc(O)cc1Nc1nc(SCCN2CCOCC2)nc2c1cnn2CC(Cl)c1ccc(Br)cc1 (stereo not given) | 13.7% | 27.5% | 73.5% | 23% | 9.59% (active) | -19.8% (active) | 15.8% | -9.82% (active) | 11.1% | 85.9% | 29.5% | -38.6% (active) | 1.03% (active) | -30.6% (active) | -24.3% (active) | 23.6% | -2.67% (active) | 10.7% | 18.1% | 9.14% (active)
COc1cc(/C=N/NC(=O)c2ccc(OCc3nc4ccc(Cl)cc4[nH]3)cc2)cc(OC)c1OC | 34.7% | 35.5% | 55.1% | 64.2% | 44.7% | 118% | 26.2% | 59.2% | 29.3% | 29.3% | 64.5% | 14.7% | 14.1% | 52.8% | -26.2% (active) | 70% | 13.2% | 30.2% | 42.3% | 42.6%
CCCCN1C(=O)/C(=C\C(=O)c2cc3ccccc3oc2=O)c2ccccc21 | 79% | 88.5% | 99.4% | 92.3% | 86.4% | 63.7% | -19.9% (active) | 106% | 75% | -20.5% (active) | 85.8% | -36.9% (active) | 69% | 48.2% | 60.1% | 87.5% | 101% | 80.2% | 105% | 53.5%
CCCCCCCCc1ccc(C(=O)Nc2ccc(C)c(OP(=O)(O)O)c2)cc1 | 101% | 102% | 111% | 104% | 110% | 42% | 82.1% | 105% | 83.6% | 126% | 101% | 87% | 102% | 97.3% | 113% | 83.1% | 91.2% | 93.4% | 102% | 106%
Cc1cccc(C)c1Nc1nnc(-c2c[nH]c3ccccc23)o1 | 88.8% | 78.9% | 98% | 83.1% | 99.7% | 89.9% | 89.4% | 98.1% | 105% | 110% | 107% | 98.4% | 78.4% | 79.1% | 108% | 104% | 96% | 94.1% | 95.7% | 102%
CCCCCCCCCCCCCCCCCC(=O)Nc1ccc(OC)cc1 | 105% | 103% | 102% | 101% | 109% | 102% | 88.2% | 104% | 102% | 120% | 112% | 92% | 97.7% | 99.9% | 115% | 108% | 106% | 97.3% | 102% | 105%
Nc1cc2ccccc2c(=O)n1NC(=O)c1ccccc1 | 87.4% | 80.8% | 104% | 103% | 105% | 111% | 89.3% | 103% | 105% | 111% | 104% | 97.6% | 84.4% | 87% | 104% | 95.9% | 90.6% | 93.7% | 104% | 100%
CN1C(=O)/C(=C/c2ccco2)S/C1=N/c1nccs1 | 97.3% | 113% | 94.3% | 108% | 103% | 114% | 100% | 107% | 97.6% | 121% | 107% | 101% | 118% | 109% | 111% | 107% | 102% | 103% | 117% | 117%
CCN1C(=O)N(CC)C2NNC(Sc3c(C(=O)O)c4ccccc4n(CCC(C)C)c3=O)=NC21 (stereo not given) | 10.7% | 30.4% | 52.9% | 27.3% | -7.83% (active) | 49.4% | -21.7% (active) | 12.4% | 16% | -20.8% (active) | 17.7% | 6.37% (active) | 46.5% | 10.9% | -1.23% (active) | 49.3% | -16.5% (active) | -53.4% (active) | 40% | 12.1%
Fc1ccc(Nc2nnc(-c3c[nH]c4ccccc34)o2)cc1 | 85.7% | 70.2% | 94.5% | 71% | 91.9% | 58.2% | 48.7% | 77.5% | 94.7% | 127% | 98% | 66.9% | 80.8% | 60.8% | 93.9% | 73.1% | 84.1% | 71.2% | 92.7% | 102%
Nc1nc(-c2ccccc2)c(N=Nc2ccc(Cl)cc2Cl)s1 | -43.8% (active) | -17.4% (active) | 4.7% (active) | -61.9% (active) | -66.8% (active) | -54.1% (active) | -15.3% (active) | 12.5% | -51.9% (active) | -16.6% (active) | 2.88% (active) | -44.7% (active) | -47.5% (active) | -89.5% (active) | -69.7% (active) | -46% (active) | -90.5% (active) | -77.2% (active) | -2.45% (active) | -59.6% (active)
CC[C@]12C=CCN3CC[C@@]4(c5ccc(OC)cc5N(C)[C@H]4[C@@](O)(C(=O)OC)[C@@H]1OC(=O)CCC[P+](c1ccc(OC)cc1)(c1ccc(OC)cc1)c1ccc(OC)cc1)[C@@H]32 | -92.5% (active) | -80.3% (active) | -97.7% (active) | -81.6% (active) | -85.2% (active) | -82.9% (active) | -89.4% (active) | -91.4% (active) | -89.5% (active) | -64.4% (active) | -75.4% (active) | -1.75% (active) | -97.8% (active) | -97% (active) | -92.6% (active) | -34.3% (active) | -93.7% (active) | -98.9% (active) | -93.5% (active) | -88.4% (active)
CC(=O)Nc1cccc(-n2c(COc3ccc(Br)cc3)nc3ccccc32)c1 | 94% and 107% | 76.2% and 107% | 103% and 104% | 119% and 114% | 105% and 107% | 90% and 108% | 97.1% and 108% | 115% and 108% | 115% and 103% | 108% and 124% | 106% and 89.7% | 91.4% and 106% | 96.3% and 98.8% | 80% and 102% | 82.4% and 106% | 91% and 103% | 89.6% and 103% | 87.4% and 106% | 130% and 107% | 109% and 108%
Cc1ccccc1NC(=O)c1cccc(NC(=O)CCl)c1 | 52.8% | 42.4% | 101% | 32.3% | 41.6% | 70% | -71.7% (active) | 59.1% | 16.6% | 76.5% | 69.4% | 28.1% | 79.6% | 49.7% | 49.7% | 60.1% | 38.4% | 51.3% | 47.5% | 50.5%
